# Screens: PubChem BioAssay, several laboratories
# Rows were chosen to be rich in hits. Some 3.1% of all compounds tested hit in one or more screens of this group.
# MITF TRPM1 inh: inhibitors of MITF-dependent TRPM1 promoter reporter, primary screen, cell-based, SK-MEL-5, single point, luciferase; AID 488899, 2010; inhibition, % at 12.5 µM; SK-MEL-5 TRPM1 promoter luciferase, 24 h; 330,000 compounds, 0.83% hits;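 active = mean inhibition across replicates of 60% or more, whatever share of single replicates reaches that level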
# ABHD5 PLIN5 PPI: ABHD5-PLIN5 interaction inhibitors, primary screen, cell lysate, split luciferase complementation, luminescence. Perilipin-5 (Homo sapiens) + 1-acylglycerol-3-phosphate O-acyltransferase ABHD5 (Homo …. Split G. princeps luciferase complementation, 4 h. inhibition, % at 4 µM. 360,000 compounds, 0.78% hits;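 active = inhibition above the mean inhibition across every tested compound plus 3 SD, cut at about 22% in these data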;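 note: 0% = DMSO only wells and the 100% control is not disclosed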
# CF NFkB block: inhibitors of PAF-induced NF-kB signaling, primary screen, cell-based, GFP fluorescence, uHTS; 360,000 compounds, 0.86% hits; AID 588850, 2011; KKLEB NF-kB-GFP reporter, GFP fluorescence overnight; inhibition, % at 5 µM;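 active = at least 50% inhibition at 5 µM, scaled per plate between neutral and stimulator controls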;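 note: PAF is a Pseudomonas aeruginosa culture filtrate used as stimulus; plate controls were PAF-stimulated DMSO wells for no effect and unstimulated DMSO wells for full effect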
# KKLEB cytotox: cytotoxicity in KKLEB CF airway cells, primary screen, cytotoxicity control for CF NF-kB inhibitor project, cell-based, uHTS, fluorescence assay plates. 360,000 compounds, 0.36% hits. KKLEB CF airway cells viability, ATPlite luminescence, overnight; stronger effect = lower value; cells stimulated with P. aeruginosa culture filtrate. AID 602141, 2011. activity change (cytotoxicity), % at 5 µM;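 active = corrected activity change at or below -50% at 5 µM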
# Peg3 prom inh: Peg3 promoter-driven luciferase inhibitors, primary screen, cell-based, HeLa, luciferase luminescence; HeLa PEG-Prom luciferase reporter, overnight; inhibition, % at 20 µM; AID 588405, 2011; 360,000 compounds, 1.7% hits;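 active = inhibition of at least 50% at 20 µM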
# HIF-2a block: HIF-2a reporter inhibitors, primary screen, luminescence, 786-0 RCC cells; 786-0 RCC cells HIF-2a reporter, luciferase luminescence, overnight; inhibition, % at 18.8 µM; 360,000 compounds, 0.72% hits;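 active = inhibition of the luminescence signal of 40% or more relative to plate controls, in a single-dose primary screen at 18.75 µM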
# ABHD5 PLIN5 conf: ABHD5-PLIN5 interaction inhibitors, confirmation, biochemical, luminescence; shares compounds with ABHD5 PLIN5 PPI; inhibition, % at 4 µM; 2,200 compounds, 67% hits; in the data active = inhibition above about 23%;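 note: 0% = DMSO vehicle wells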
# HNF4 counter: HNF4 dimerization inhibitors, counter-screen for ABHD5-PLIN5 interaction inhibitor project, biochemical, split-luciferase complementation, luminescence; shares compounds with ABHD5 PLIN5 PPI; inhibition, % at 4 µM; 2,200 compounds, 77% hits; AID 651674, 2012;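 active = mean inhibition across replicate wells exceeding the computed hit threshold, cut at about 13% in these data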;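 note: light from luciferase halves that rejoin when HNF4 fusion proteins dimerize; 0% = DMSO only wells and the 100% control is not given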
# * = called active by the depositor; . = no result given.
SMILES,MITF TRPM1 inh,ABHD5 PLIN5 PPI,CF NFkB block,KKLEB cytotox,Peg3 prom inh,HIF-2a block,ABHD5 PLIN5 conf,HNF4 counter
COc1ccc(-c2noc(CCC(=O)N3CCN(c4ccccc4C(F)(F)F)CC3)n2)cc1,-7,-2,-10,15,27,-12,.,.
COc1ccc(C)cc1Nc1n[n+](-c2ccccc2)c(-c2cc(OC)c(OC)cc2Br)s1,10,-15,9,6,-4,9,.,.
Cc1cc(C)n2c(=O)c3ccc(Cl)cc3nc2c1C#N,10,2,-79,0,8,-18,.,.
COc1ccc(C[C@@H]2OC3(C=CC(=O)C=C3)O[C@H]2Cc2ccc(OC)cc2)cc1,100*,100*,85*,-78*,103*,87*,104*,108*
Cn1c(=O)n(C)c2cc(NS(=O)(=O)c3cccs3)ccc21,14,4,-27,-24,-18,-2,.,.
CC(=O)Nc1cccc(NC(=O)Cc2cccs2)c1,-1,7,10,1,16,9,.,.
N#Cc1ccc(/C=C/C(=O)c2cccnc2)cc1,20,82*,-2,1,70*,14,92*,96*
Cc1cc(N2CCOCC2)ccc1/C=C\[N+](=O)[O-],59,77*,54*,-10,102*,55*,97*,99*
COc1cc(C(=O)/C=C/c2cccnc2)ccc1O,7,24*,1,7,-63,-28,61*,55*
S=C1c2ccccc2CN1c1ccccc1,-37,0,-10,12,-125,-146,.,.
C[C@@H]1CN([C@H](C)CO)C(=O)c2cc(NC(=O)Nc3ccc(F)cc3)ccc2O[C@@H](C)CCCCO[C@H]1CN(C)Cc1ccc(C(=O)O)cc1,.,10,-9,16,-6,15,.,.
Cc1nc2scc(-c3ccco3)c2c(=O)n1/N=C/N(C)C,9,43*,19,-6,12,10,19,29*
Cc1[nH]nc(C(F)(F)F)c1N=NN1CCOCC1,20,50*,-24,2,23,18,41*,76*
COc1ccc(NC(=O)C2CCCN(CCCc3ccccc3)C2)cc1OCC(C)C (stereo not given),4,39*,15,-9,31,22,22*,15*
Cc1ccc(NC2C(=O)NC(=O)NC2=O)cc1,-2,44*,-29,1,-23,-9,10,15*
NC(N)=N/N=C/c1cc([N+](=O)[O-])ccc1O,4,5,6,-14,0,-9,.,.
COC/C=C/C1=CC2=CC(=O)C(C)(OC(=O)C3CCCC3)C(=O)C2=CO1 (stereo not given),8,36*,-5,9,14,6,67*,39*
COc1ccc(-c2ccc(OC)c([C@H]3[C@H]4C=CC[C@@H](C)[C@@H]4C(=O)N3Cc3ccccc3)c2)cc1OC,7,-2,35,-17,6,18,.,.
CC(=O)N(C1CC(C)C(C#N)(C#N)C1(C#N)C#N)N(C)C (stereo not given),86*,24*,6,0,102*,46*,52*,95*
CCC(=O)Nc1ccc(C=C(C(C)=O)C(C)=O)cc1,16,-16,24,-12,22,30,.,.
N/C(=N\OC(=O)c1ccc2ccccc2c1)c1ccncc1,-89,0,-7,4,-265,-256,.,.
CC(Cc1ccccn1)NC(=O)CCc1nnc(C2CCCCC2)o1 (stereo not given),-1,-3,-6,-3,-21,-44,.,.
O=C(NCc1ccc(Cl)cc1)C1CCN(S(=O)(=O)N2CCOCC2)CC1,15,4,13,5,13,10,.,.
CCN(CC)CCC(C)OC(c1ccccc1)c1ccccc1 (stereo not given),1,24*,1,2,1,2,77*,31*
Cc1ccc(C2=Nc3ccccc3SC(c3cccc([N+](=O)[O-])c3)C2)cc1 (stereo not given),-38,59*,8,-31,-32,-93,3,73*
SMILES,MITF TRPM1 inh,ABHD5 PLIN5 PPI,CF NFkB block,KKLEB cytotox,Peg3 prom inh,HIF-2a block,ABHD5 PLIN5 conf,HNF4 counter
O=[S@]1Oc2ccccc2-c2ccccc21,-10,25*,-6,6,13,23,83*,99*
CCOC(=O)c1c(C)nn(-c2ccc(NC(=O)c3cccs3)cc2)c1C,-2,-1,2,-4,19,-46,.,.
Cc1ccc(S(=O)(=O)Nc2ccccc2-c2ccccc2NS(=O)(=O)c2ccc(C)cc2)cc1,7,-12,31,14,33,13,.,.
CCn1nccc1C(=O)Nc1ccc(C)c(C)c1,-66,0,-7,-2,-151,-211,.,.
O=C(CSc1nnc(-c2cnccn2)n1Cc1ccco1)c1ccc2ccccc2c1,15,37*,0,-14,5,-4,16,27*
Nc1nc(N2CCN(C/C=C/c3ccccc3)CC2)nc2ccccc12,-8,28*,5,-9,-6,9,31*,7
COc1cccc(/C=C/C(=O)Nc2cccc(C(C)=O)c2)c1OC,-73,0,-35,-8,-204,-295,.,.
CC1(Oc2ccc(CC#N)cc2)CCN(Cc2ccc(-n3ccnc3)cc2)C1 (stereo not given),.,6,-23,0,14,-3,.,.
COc1ccc(CCNC(=O)C(=O)NCC2OCCN2S(=O)(=O)c2ccc(Cl)cc2)cc1OC (stereo not given),.,1,0,8,6,6,.,.
O=C(/C=C/c1cccs1)c1cc(Br)ccc1OC(=O)N1CCOCC1,-11,25*,8,-17,44,38,57*,40*
COc1ccc(OC)c(C(c2c(O)nc(SC)[nH]c2=O)c2c(O)nc(SC)[nH]c2=O)c1,2,26*,15,-9,3,9,52*,49*
Cc1c(C(=O)c2no[n+]([O-])c2C(=O)c2cnn(C)c2C)cnn1C,16,29*,63*,-27,43,-10,58*,74*
CCOC(=O)c1c(-c2ccc(C)o2)csc1NC(=O)COC(=O)c1cccs1,-3,27*,13,-4,-4,14,10,28*
